The full list was thinned out, with hits kept by preference.
IDE exosite FP: exo-site inhibitors of human IDE, primary screen, biochemical, fluorescence anisotropy, probe displacement; Insulin-degrading enzyme (Homo sapiens), P14735; purified IDE, FL-6b probe fluorescence polarization; stronger effect = lower value; z-score at 20 µM; 6.3% of 17,000 active; AID 1259349, 2017;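 active = z-score of -3 or lower, meaning strong loss of probe binding signal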;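 note: His-tagged human IDE residues 42-1019 made in E. coli with 30 nM FL-6b probe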
Target sequence (P14735 42-1019 limits assumed): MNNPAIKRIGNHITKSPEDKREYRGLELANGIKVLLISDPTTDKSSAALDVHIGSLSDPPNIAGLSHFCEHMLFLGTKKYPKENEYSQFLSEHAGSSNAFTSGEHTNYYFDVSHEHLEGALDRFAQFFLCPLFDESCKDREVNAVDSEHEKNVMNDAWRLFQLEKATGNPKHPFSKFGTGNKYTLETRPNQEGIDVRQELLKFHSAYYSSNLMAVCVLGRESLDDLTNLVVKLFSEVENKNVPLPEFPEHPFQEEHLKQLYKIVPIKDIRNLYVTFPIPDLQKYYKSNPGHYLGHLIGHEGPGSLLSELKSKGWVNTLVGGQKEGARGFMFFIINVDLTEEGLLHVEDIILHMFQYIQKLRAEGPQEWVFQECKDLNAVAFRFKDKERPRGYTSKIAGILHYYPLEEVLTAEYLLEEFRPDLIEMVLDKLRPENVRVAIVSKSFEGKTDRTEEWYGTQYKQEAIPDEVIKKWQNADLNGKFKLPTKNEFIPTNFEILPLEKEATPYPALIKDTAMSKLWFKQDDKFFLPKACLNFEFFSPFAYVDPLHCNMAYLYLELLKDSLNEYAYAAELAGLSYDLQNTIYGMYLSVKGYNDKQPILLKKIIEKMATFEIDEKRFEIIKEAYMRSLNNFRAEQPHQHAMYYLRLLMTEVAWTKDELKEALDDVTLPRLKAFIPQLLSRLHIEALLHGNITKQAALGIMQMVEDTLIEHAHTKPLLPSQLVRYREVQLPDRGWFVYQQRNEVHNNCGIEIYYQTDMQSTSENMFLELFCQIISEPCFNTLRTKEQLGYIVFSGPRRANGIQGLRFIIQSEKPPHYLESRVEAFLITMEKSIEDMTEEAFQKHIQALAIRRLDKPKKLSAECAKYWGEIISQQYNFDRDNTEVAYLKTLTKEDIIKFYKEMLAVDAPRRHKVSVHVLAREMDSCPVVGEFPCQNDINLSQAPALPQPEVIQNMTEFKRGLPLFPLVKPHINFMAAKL
Starred values were filed as active, the others as inactive; ! = repeats disagree.

SMILES	IDE exosite FP
COc1cccc(-c2ccc([C@H]3[C@H](CO)N4CCCCN(Cc5cncnc5)C[C@@H]34)cc2)c1	-3.01*
O=C(c1ccccn1)N1CC(=O)N2[C@H](C1)[C@H](c1ccc(-c3cccc(F)c3)cc1)[C@@H]2CO	3.08
COc1cc(CN2CC3(CN(C(=O)CN4CCOCC4)C3)c3c(n(C)c4cc(OC)ccc34)[C@H]2CO)cc(OC)c1	-0.492
N#C[C@H]1[C@@H](c2ccccc2)[C@@H](CO)N1S(=O)(=O)c1ccc(F)cc1	5.04
COc1cccc(-c2ccc([C@H]3[C@H](CO)N4C(=O)CN(C(=O)CN5CCOCC5)C[C@@H]34)cc2)c1	-3.36*
CO[C@H]1CN(C)C(=O)c2cc(NC(=O)c3ccc(Oc4ccccc4)cc3)ccc2OC[C@@H](C)NC[C@@H]1C	-13.2*
CCCNC(=O)N1CC(=O)N2[C@H](C1)[C@@H](c1ccc(C#Cc3ccc(F)cc3)cc1)[C@@H]2CO	1.16
O=C(Nc1ccccc1)N1CC(=O)N2[C@H](CO)[C@H](c3ccc(C#CC4CCCCC4)cc3)[C@@H]2C1	1.06
C[C@@H]1CN([C@@H](C)CO)C(=O)c2cc(NS(=O)(=O)c3cn(C)cn3)ccc2O[C@H]1CN(C)S(=O)(=O)c1ccc(F)cc1	-0.0322
COc1ccc2c3c([nH]c2c1)[C@H](CO)N(C(=O)C1CCOCC1)CC31CCN(Cc2nccs2)CC1	0.462
CCCC#Cc1ccc([C@@H]2[C@H](CO)N3CCCCN(CC4CC4)C[C@@H]23)cc1	4.1
CS(=O)(=O)N1CC(=O)N2[C@H](CO)[C@H](c3ccc(C#Cc4ccc(F)cc4)cc3)[C@@H]2C1	-0.859
O=C1CN(Cc2ccccc2)C[C@H]2[C@@H](c3ccc(-c4ccccc4F)cc3)[C@@H](CO)N12	1.9
N#C[C@H]1N[C@@H](CO)[C@@H]1c1ccc(-c2ccccc2F)cc1	1.41
C[C@H]1CN([C@@H](C)CO)C(=O)c2cc(NC(=O)C3CC3)ccc2O[C@H]1CN(C)S(=O)(=O)c1ccccc1	0.302
O=C1CCCn2cc(nn2)COCC2CCCN12 (stereo not given)	0.398
CN1c2ccc(-c3ccc(F)cc3)cc2[C@H]2[C@H](CCN2C(=O)Cc2cccnc2)[C@@H]1CO	1.49
CCN1CC(=O)N2[C@H](CO)[C@H](c3ccc(-c4ccccc4F)cc3)[C@@H]2C1	-0.0549
CO[C@H]1CN(C)C(=O)c2cc(NS(C)(=O)=O)ccc2OC[C@@H](C)N(C(=O)C2CCOCC2)C[C@H]1C	0.469
CCC(=O)NC[C@H]1[C@H](c2ccccc2)[C@@H](CO)N1C(=O)C1CC1	1.23
Cc1cccc(-c2ccc([C@@H]3[C@@H](CO)N4C(=O)CN(C(=O)NC5CCCCC5)C[C@@H]34)cc2)c1	-16.6*
O=C(C[C@@H]1CC[C@H]2[C@@H](COC[C@H](O)CN2S(=O)(=O)c2ccccc2)O1)NCC1CCCCC1	-1.11
O=C(C1CCCCC1)N1CC(=O)N2[C@H](CO)[C@@H](c3ccc(-c4cccnc4)cc3)[C@H]2C1	-0.581
COc1ccccc1-c1ccc([C@@H]2[C@@H](C#N)N[C@@H]2CO)cc1	-8.94*
O=C(c1ccncc1)N1CC(=O)N2[C@H](CO)[C@H](c3ccc(-c4ccccc4)cc3)[C@H]2C1	-2.9
SMILES	IDE exosite FP
COCC(=O)N1CC2(C1)[C@@H](c1ccccc1)[C@@H](CO)N2CCC(F)(F)F	0.758
CCCC#Cc1ccc([C@H]2[C@H](CO)N3C(=O)CN(C(=O)Nc4ccccc4)C[C@@H]23)cc1	2.16
COC(=O)[C@H]1[C@H](CO)[C@H]2Cn3c(ccc(-c4cncnc4)c3=O)[C@H]2N1CCC(F)(F)F	-0.249
CCCNC(=O)N1CC(=O)N2[C@H](CO)[C@H](c3ccc(C#Cc4ccccc4)cc3)[C@H]2C1	-1.12
CCC(=O)N1CC(=O)N2[C@H](CO)[C@H](c3ccc(C#Cc4cccc(F)c4)cc3)[C@@H]2C1	-6.96*
O=C(Cc1ccccn1)N1CC2(C1)[C@@H](c1ccccc1)[C@@H](CO)N2C(=O)c1ccncc1	-3.29*
C/C=C/c1ccc([C@H]2[C@@H](CO)N(C(=O)C3CCCC3)[C@H]2CNCC)cc1	0.745
CCCNC(=O)N1CC(=O)N2[C@H](CO)[C@@H](c3ccc(C#Cc4cccc(OC)c4)cc3)[C@H]2C1	0.0101
N#C[C@H]1N[C@H](CO)[C@H]1c1ccc(-c2ccccc2F)cc1	4.71
CNC[C@H]1OCCCC[C@@H](C)Oc2ccc(NC(=O)Nc3ccc(OC)cc3)cc2C(=O)N([C@H](C)CO)C[C@@H]1C	-0.0959
COc1cccc(-c2ccc([C@H]3[C@@H](CO)N4CCCCN(Cc5cncnc5)C[C@H]34)cc2)c1	-6.61*

High-throughput results from PubChem BioAssay.
